Results published in ChEMBL document CHEMBL3433997, “St. Jude Leishmania screening dataset” (2016).

target: Solute carrier family 2, facilitated glucose transporter member 1 (Homo sapiens) (UniProt P11166); assay: ST_JUDE_LEISH: Cytotoxicity at 2uM final concentration against transgenic Leishmania Mexicana promastigotes LmGLUT1 that are glucose transport deficient and complemented with the human glucose transporter GLUT1. Activity is measured by DNA content using SYBR green in vitro; format: functional
Sequence (P11166 whole entry): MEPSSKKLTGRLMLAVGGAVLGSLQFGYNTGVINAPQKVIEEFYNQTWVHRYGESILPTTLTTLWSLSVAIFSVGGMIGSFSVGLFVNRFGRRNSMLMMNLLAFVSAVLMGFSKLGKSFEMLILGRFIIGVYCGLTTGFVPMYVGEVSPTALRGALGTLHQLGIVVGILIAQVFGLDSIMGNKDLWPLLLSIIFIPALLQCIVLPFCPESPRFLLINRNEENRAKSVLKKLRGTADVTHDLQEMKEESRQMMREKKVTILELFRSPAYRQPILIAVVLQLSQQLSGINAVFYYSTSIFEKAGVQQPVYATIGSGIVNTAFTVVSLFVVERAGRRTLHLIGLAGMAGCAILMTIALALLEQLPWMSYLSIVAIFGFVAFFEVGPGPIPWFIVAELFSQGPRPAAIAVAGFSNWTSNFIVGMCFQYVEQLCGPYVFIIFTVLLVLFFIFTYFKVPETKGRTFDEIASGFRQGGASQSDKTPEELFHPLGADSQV

Compared with Cc1c(C2CCN(CCCCNC(=O)c3ccc(-c4ccc(C#N)cc4)cc3)CC2)c2ccccc2n1CCO, CCOc1cc(CC)ccc1C1CCN(CCN2CCC(CNC(=O)c3ccc(-c4ccc(C#N)cc4)cc3)CC2)CC1 is higher in inhibition: 3.84% for the first, 16.2% for the second.

Compared with CCn1ccc2c(N3CCCS3(=O)=O)cc(C(=O)N[C@@H](Cc3ccccc3)[C@H](O)CNC(C)(C)CCCC(C)C)cc21, CO/C(=C\C=C\c1cc2cc(Cl)ccc2[nH]1)C(=O)NCCCN1CCN(c2cc(Cl)ccc2OC)CC1 is lower in inhibition: 7.39% for the first, 1.52% for the second.

Going from COc1ccccc1N1CCN(Cc2c(O)ccc3cc(Br)ccc23)CC1 to COc1ccc(-c2cccc(NC(=O)c3cccc(Cl)c3)c2)cc1CN1CCNCC1, the inhibition falls from 5.54% to 2.8%.

Compared with CC1CCC(C[C@@H](C(=O)N[C@@H](CCC(=O)N2CCCCC2)C(=O)Nc2nccs2)[C@H](C(C)C)N(O)C=O)CC1 (stereo not given in full), O=S(=O)(NC1CCCCN(Cc2ccccc2O)C1)c1ccc(C(F)(F)F)cc1 (stereo not given) is lower in inhibition: 3.85% for the first, 1.87% for the second.

Compared with c1cncc(-c2cc(N3CCCCC3)nc(-c3ccncc3)n2)c1, CC(C)Cc1cn(-c2nc(-c3nc4ccccc4[nH]3)cs2)c2ccncc12 is lower in inhibition: 8.22% for the first, 4.69% for the second.

First: CCCCCCCCn1c2c(c(=N)c3c1CCC3)CCC2
Second: CCC(C)Oc1ccc(CCCON2C(N)=NC(N)=NC2(C)C)cc1 (stereo not given)
The inhibition of the first is higher: 87.3% for the first, 12.6% for the second.

Compared with COc1ccc(-c2cc(NCc3ccc(-n4ccnc4)cc3)nc(Nc3ccccc3)n2)cc1, CN(C)c1ccc(NC(=O)Nc2ccnc3ccccc23)cc1Br is higher in inhibition: 2.37% for the first, 8.81% for the second.

For COC(=O)C1=C(C)NC2=C(C(=O)CC(c3ccc(OC)c(OC)c3)C2)C1c1cccc(O)c1 (stereo not given), the inhibition was 3.8%.
